Measurements published in the supplement of paper PMC9023506.
Where a name gives a salt, the structure may show the parent alone.

These molecules were tested on Danio rerio larvae (5 dpf) (assay: optomotor response to fast red moving lines, difference vs DMSO (percentage points (treated minus DMSO)); higher = more of the behaviour than the DMSO vehicle control). Settings: 10 µM; exposure time: 3 h pre-incubation + 3 h imaging.
Procedure, shortened: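 Library drugs were diluted 1000× from DMSO stocks into egg water to reach 10 µM and applied to 5-dpf wild-type zebrafish larvae in 96-well ProxiPlates, 48 larvae per drug. The larvae stayed exposed for 3 h before imaging and for the 3 h of imaging at 28.5 °C. Behaviour scores, given in percentage points, are the treated mean minus the vehicle mean for movement and upper-half location.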

| Compound | optomotor response |
| --- | --- |
| C#CCN[C@@H]1CCc2ccccc21 [Rasagiline mesylate] | 0.354 |
| CN1CC[C@@H](NC(=O)Nc2ccc(C#N)cc2)C[C@@H]1c1nc2ccccc2[nH]1 | -0.171 |
| CC(C)c1nc(CN(C)C(=O)N[C@H](C(=O)N[C@@H](Cc2ccccc2)C[C@H](O)[C@H](Cc2ccccc2)NC(=O)OCc2cncs2)C(C)C)cs1 [Ritonavir] | -9.38 |
| CN[C@H]1CC[C@@H](c2ccc(Cl)c(Cl)c2)c2ccccc21 [Sertraline hydrochloride] | -8.12 |
| CCOC(=O)[C@H](CCc1ccccc1)N[C@H]1CCc2ccccc2N(CC(=O)O)C1=O [Benazepril hydrochloride] | -1.29 |
| O=c1[nH]c(=O)n([C@H]2C[C@H](O)[C@@H](CO)O2)cc1C(F)(F)F [Trifluorothymidine] | -0.769 |
| COc1cc(Nc2c(C#N)cnc3cc(OCCCN4CCN(C)CC4)c(OC)cc23)c(Cl)cc1Cl [Bosutinib] | 1.89 |
| OCc1cc(C(O)CNCCCCCCOCCCCc2ccccc2)ccc1O (stereo unspecified) [Salmeterol xinafoate] | -5.49 |
| CC#C[C@]1(O)CC[C@H]2[C@@H]3CCC4=CC(=O)CCC4=C3[C@@H](c3ccc(N(C)C)cc3)C[C@@]21C [Mifepristone] | -1.97 |
| COc1cccc2c1C(=O)c1c(O)c3c(c(O)c1C2=O)C[C@@](O)(C(=O)CO)C[C@@H]3O[C@H]1C[C@H](N)[C@H](O)[C@H](C)O1 [Doxorubicin hydrochloride] | 6.53 |
| CC(CCc1ccc(O)cc1)NCCc1ccc(O)c(O)c1 (stereo unspecified) [Dobutamine hydrochloride] | -7.53 |
